Experiment [1] deals with Peroxisome proliferator-activated receptor delta (Homo sapiens) (UniProt Q03181). Kind of experiment: qHTS assay to identify small molecule agonists of the peroxisome proliferator-activated receptor delta (PPARd) signaling pathway (AID 743212; calls by dose curve). In short, it runs like this: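 Read-out: beta-lactamase FRET fluorescence after 2 h room-temperature incubation with LiveBLAzer B/G substrate. Cells were HEK293H carrying a UAS-bla reporter for PPARd, treated at 37 C with DMSO-dissolved compounds.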

Experiment [2] is described as follows: qHTS assay to identify small molecule antagonists of the peroxisome proliferator-activated receptor delta (PPARd) signaling pathway - cell viability counter screen (AID 743213). Note: nearly all actives have a fitted effect of over 50% in size. Note: potency is the fitted concentration of half-maximal effect. In short, it runs like this:
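Same-well viability: cells pre-incubated 5 h, dosed with compound plus 300 nM L165041, kept 17 h at 37 C, FRET substrate 2 h RT, then CellTiter-Glo 30 min RT and luminescence.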

Experiment [3] deals with Peroxisome proliferator-activated receptor delta (Homo sapiens) (UniProt Q03181). The experiment is described as follows: qHTS assay to identify small molecule antagonists of the peroxisome proliferator-activated receptor delta (PPARd) signaling pathway (AID 743215; active = well fitted inhibition curve with a large enough effect in the signal ratio in the repeat runs, not every such curve was filed as active; the % refers to the signal ratio;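 note: cells stimulated with agonist L165041 at 300 nM final during compound exposure; series mostly up to about 62 µM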). In short, it runs like this:
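Cells: HEK293H with a UAS-driven beta-lactamase reporter responsive to PPARd. Compounds were co-added with L165041 (300 nM, final) and incubated 17 h at 37 C before a 2 h room-temperature FRET substrate step and fluorescence reading.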
Background: In qHTS, concentration-response curves come from the screen itself.

Experiment [4] can be described thus: qHTS assay to identify small molecule agonists of the farnesoid-X-receptor (FXR) signaling pathway - cell viability counter screen (AID 743218). Note: nearly all actives have a fitted effect of over 45% in size. Note: potency is the fitted concentration of half-maximal effect. The gist of the method: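 Cells were seeded, left 5 h at 37 C and 5% CO2, then dosed with compound in DMSO for 16 h. After the beta-lactamase FRET read, CellTiter-Glo was added and luminescence measured 30 min later.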

Experiment [5] is described as follows: qHTS assay to identify small molecule antagonists of the farnesoid-X-receptor (FXR) signaling pathway - cell viability counter screen (AID 743221; active = well fitted cell-killing curve with a large enough effect in the repeat runs, not every such curve was filed as active; note: nearly all actives have a fitted effect of over 50% in size; note: potency is the fitted concentration of half-maximal effect). The gist of the method: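 HEK 293T FXR-bla cells, 5 h pre-incubation; compound + CDCA 50 uM final, 16 h, 37 C; beta-lactamase FRET read first, then CellTiter-Glo luminescence, 30 min RT.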
The nature of experiment [6]: qHTS assay to identify small molecule agonists of the NFkB signaling pathway - cell viability counter screen (AID 1159515; calls by dose curve; note: nearly all actives have a fitted effect of over 55% in size; note: potency is the fitted concentration of half-maximal effect). The gist of the method:
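Cells are seeded (2,000 NFkB-bla ME-180 per well), rested overnight, and dosed with DMSO-dissolved compounds for 5 hr at 37 C. Viability is then read by CellTiter-Glo luminescence after 30 min at room temperature.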

Experiment [7] can be described thus: qHTS assay to identify small molecule agonists of the endoplasmic reticulum stress response signaling pathway - cell viability counter screen (AID 1159517; calls by dose curve; note: nearly all actives have a fitted effect of over 50% in size; note: potency is the fitted concentration of half-maximal effect). In short, it runs like this:
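Steps: seed 1,500 ESRE-bla HeLa cells per well; incubate overnight at 37 C, 5% CO2; add compounds in DMSO for 5 hr; run FRET substrate 2 hr RT; add CellTiter-Glo, wait 30 min, read luminescence.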

The nature of experiment [8]: qHTS assay to identify small molecule antagonists of the retinoid-related orphan receptor gamma (ROR-gamma) signaling pathway - cell viability counter screen (AID 1159520). Note: nearly all actives have a fitted effect of over 50% in size. Note: potency is the fitted concentration of half-maximal effect. The gist of the method: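 Tet-on ROR gamma CHO cells were given compounds for 2 hr, then doxycycline hyclate at 1 uM final, and incubated 16 hr at 37 C. Viability was measured as ATP content by CellTiter-Glo luminescence.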

Experiment [9] has as its target Nuclear receptor ROR-gamma (Homo sapiens) (UniProt P51449). The experiment is described as follows: qHTS assay to identify small molecule antagonists of the retinoid-related orphan receptor gamma (ROR-gamma) signaling pathway (AID 1159521; note: nearly all actives have a fitted effect of over 50% in size; note: potency is the fitted concentration of half-maximal effect). In short, it runs like this:
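Luminescence readout (ONE-Glo, 30 min RT) after 16 h doxycycline induction; loss of signal scored as antagonism. CHO cells with TET-inducible RORγ and RORE-LUC reporter; compounds added 2 h before 1 uM final doxycycline.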

The nature of experiment [10]: qHTS assay to identify small molecule agonists of the AP-1 signaling pathway - cell viability counter screen (AID 1159525; calls by dose curve; note: nearly all actives have a fitted effect of over 55% in size; note: potency is the fitted concentration of half-maximal effect). In short, it runs like this: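 Same-well cytotoxicity counter screen of the Tox21 10K library in ME-180 cells. The readout is ATP-dependent luminescence after 5 h compound treatment. Data are normalised to DMSO and tetra n-octyl ammonium bromide controls.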

A short description of experiment [11]: qHTS assay to identify small molecule agonists of the AP-1 signaling pathway (AID 1159526; calls by dose curve).
Experiment [12] deals with Vitamin D3 receptor (Homo sapiens) (UniProt P11473). Kind of experiment: qHTS assay to identify small molecule agonists of the vitamin D receptor (VDR) signaling pathway (AID 743222; calls by dose curve). The gist of the method: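 Cells carrying a VDR-driven beta-lactamase reporter are seeded at 2,000 per well and rested 4 h. Compounds in DMSO are added for 16 h at 37C, and FRET substrate fluorescence is measured after 2 h at room temperature.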

The target is the same in experiment [13]. Kind of experiment: qHTS assay to identify small molecule antagonists of the vitamin D receptor (VDR) signaling pathway (AID 743223; active = well fitted inhibition curve with a large enough effect in the signal ratio in the repeat runs, not every such curve was filed as active; the % refers to the signal ratio; note: potency is the fitted concentration of half-maximal effect). The gist of the method: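 Beta-lactamase reporter read-out: FRET substrate fluorescence after 2 h at room temperature, following 16 h exposure of VDR-bla cells to test compound plus 3 nM (final) 1alpha,25-dihydroxyvitamin D3 agonist at 37C.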

A short description of experiment [14]: qHTS assay to identify small molecule agonists of the vitamin D receptor (VDR) signaling pathway - cell viability counter screen (AID 743224). Note: nearly all actives have a fitted effect of over 50% in size. Note: potency is the fitted concentration of half-maximal effect. In short, it runs like this: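 Cells: VDR-bla, 2,000/well, settled 4 h. Treatment: compounds in DMSO, 16 h, 37C/5% CO2. Readout: CellTiter-Glo luminescence after 30 min RT.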
Experiment [15] is described as follows: qHTS assay to identify small molecule antagonists of the vitamin D receptor (VDR) signaling pathway - cell viability counter screen (AID 743225). Note: nearly all actives have a fitted effect of over 50% in size. Note: potency is the fitted concentration of half-maximal effect. The gist of the method:
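Viability counter screen run in the same wells as the beta-lactamase reporter assay: HEK 293T VDR-UAS-bla cells, 16 h compound exposure at 37C with 3 nM (final) 1-alpha,25-dihydroxyvitamin D3. CellTiter-Glo luminescence, 30 min, room temperature.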

Experiment [16] is described as follows: qHTS assay to identify small molecule agonists of the RXR signaling pathway - cell viability counter screen (AID 1159529). Note: nearly all actives have a fitted effect of over 50% in size. Note: potency is the fitted concentration of half-maximal effect. The gist of the method:
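Luminescence from CellTiter-Glo (30 min, RT) measured viability in the same wells as the beta-lactamase reporter readout. Cells: GeneBLAzer RXR-alpha HEK 293T, 2% charcoal-stripped FBS. Compound exposure 16 hr, 37 C.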

Experiment [17] concerns the target Bile acid receptor (Homo sapiens) (UniProt Q96RI1). Kind of experiment: qHTS assay to identify small molecule antagonists of the farnesoid-X-receptor (FXR) signaling pathway (AID 743217; active = well fitted inhibition curve with a large enough effect in the signal ratio in the repeat runs, not every such curve was filed as active; the % refers to the signal ratio). In short, it runs like this:
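Cells carrying a UAS-driven beta-lactamase reporter (GeneBLAzer FXR-UAS-bla HEK 293T) were plated and rested 5 h at 37 °C. Compounds in DMSO were added alongside chenodeoxycholic acid agonist at 50 uM final and left 16 h at 37 °C before FRET substrate readout.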

The target is the same in experiment [18]. The experiment is described as follows: qHTS assay to identify small molecule agonists of the farnesoid-X-receptor (FXR) signaling pathway (AID 743220; active = well fitted activation curve with a large enough effect in the signal ratio in the repeat runs, not every such curve was filed as active; the % refers to the signal ratio). In short, it runs like this:
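FXR-UAS-bla HEK 293T cells carrying a UAS-driven beta-lactamase reporter were plated for 5 h at 37C/5% CO2, then exposed to DMSO-dissolved Tox21 10K compounds for 16 h at 37C. A LiveBLAzer B/G FRET substrate was loaded for 2 h at room temperature before fluorescence reading.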

Experiment [19] addresses Retinoic acid receptor RXR-alpha (Homo sapiens) (UniProt P19793). The experiment is described as follows: qHTS assay to identify small molecule agonists of the RXR signaling pathway (AID 1159527; calls by dose curve; note: nearly all actives have a fitted effect of over 35% in size). In short, it runs like this: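 Agonist mode; 9-cis retinoic acid positive control. HEK 293T UAS-bla reporter cells, 2% charcoal-stripped FBS, 16 hr compound exposure at 37 C/5% CO2. LiveBLAzer B/G FRET substrate 2 hr RT; ex 405, em 460/530 nm.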

Records with an inconclusive call do not appear. Activity calls are given as the source filed them. Unless noted, calls come from the whole dose curve; as a rule, active = well fitted curve in the direction sought with a large enough effect in the repeat runs; inconclusive = weak or mixed curves; inactive = no such curve, though single readings can be large; an effect the other way counts as inactive or inconclusive.

Peroxisome proliferator-activated receptor delta (Homo sapiens), sequence (Q03181 whole entry, looked up): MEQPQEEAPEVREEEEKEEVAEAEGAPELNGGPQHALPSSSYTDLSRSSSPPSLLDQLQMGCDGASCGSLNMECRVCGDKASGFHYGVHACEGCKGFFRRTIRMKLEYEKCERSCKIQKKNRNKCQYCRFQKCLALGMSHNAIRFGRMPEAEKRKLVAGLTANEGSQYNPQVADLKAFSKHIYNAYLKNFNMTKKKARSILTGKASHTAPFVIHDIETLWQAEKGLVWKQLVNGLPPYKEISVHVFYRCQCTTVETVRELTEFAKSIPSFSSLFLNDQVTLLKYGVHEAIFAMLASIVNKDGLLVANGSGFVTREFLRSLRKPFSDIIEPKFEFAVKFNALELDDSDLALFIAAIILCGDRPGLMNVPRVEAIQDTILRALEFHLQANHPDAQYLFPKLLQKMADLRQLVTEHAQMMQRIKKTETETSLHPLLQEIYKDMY
Bile acid receptor (Homo sapiens), sequence (Q96RI1 whole entry, looked up): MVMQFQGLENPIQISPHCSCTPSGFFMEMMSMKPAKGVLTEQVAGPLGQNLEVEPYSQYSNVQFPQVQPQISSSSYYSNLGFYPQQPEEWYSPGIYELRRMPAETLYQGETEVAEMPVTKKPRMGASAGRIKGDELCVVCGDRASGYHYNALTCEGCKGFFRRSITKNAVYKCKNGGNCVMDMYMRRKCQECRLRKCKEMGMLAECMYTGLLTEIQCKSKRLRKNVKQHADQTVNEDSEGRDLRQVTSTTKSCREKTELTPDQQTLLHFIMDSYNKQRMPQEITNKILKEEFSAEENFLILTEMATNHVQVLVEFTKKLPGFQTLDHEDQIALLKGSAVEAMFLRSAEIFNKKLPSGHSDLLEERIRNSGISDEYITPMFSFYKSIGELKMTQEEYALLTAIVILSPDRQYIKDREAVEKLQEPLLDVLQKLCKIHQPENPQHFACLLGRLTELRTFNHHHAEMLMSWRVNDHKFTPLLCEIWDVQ
Vitamin D3 receptor (Homo sapiens), sequence (P11473 whole entry, looked up): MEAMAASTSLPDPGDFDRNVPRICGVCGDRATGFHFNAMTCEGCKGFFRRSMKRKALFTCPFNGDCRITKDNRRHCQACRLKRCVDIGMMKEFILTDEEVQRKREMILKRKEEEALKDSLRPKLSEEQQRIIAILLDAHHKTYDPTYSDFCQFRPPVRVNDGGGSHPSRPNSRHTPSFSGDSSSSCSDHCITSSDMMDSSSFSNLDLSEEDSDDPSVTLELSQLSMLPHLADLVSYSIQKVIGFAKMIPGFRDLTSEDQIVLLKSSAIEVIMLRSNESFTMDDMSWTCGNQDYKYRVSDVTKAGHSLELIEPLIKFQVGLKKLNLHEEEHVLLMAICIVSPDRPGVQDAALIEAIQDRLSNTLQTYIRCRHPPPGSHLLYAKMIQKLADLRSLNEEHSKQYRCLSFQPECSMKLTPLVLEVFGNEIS
Retinoic acid receptor RXR-alpha (Homo sapiens), sequence (P19793 whole entry, looked up): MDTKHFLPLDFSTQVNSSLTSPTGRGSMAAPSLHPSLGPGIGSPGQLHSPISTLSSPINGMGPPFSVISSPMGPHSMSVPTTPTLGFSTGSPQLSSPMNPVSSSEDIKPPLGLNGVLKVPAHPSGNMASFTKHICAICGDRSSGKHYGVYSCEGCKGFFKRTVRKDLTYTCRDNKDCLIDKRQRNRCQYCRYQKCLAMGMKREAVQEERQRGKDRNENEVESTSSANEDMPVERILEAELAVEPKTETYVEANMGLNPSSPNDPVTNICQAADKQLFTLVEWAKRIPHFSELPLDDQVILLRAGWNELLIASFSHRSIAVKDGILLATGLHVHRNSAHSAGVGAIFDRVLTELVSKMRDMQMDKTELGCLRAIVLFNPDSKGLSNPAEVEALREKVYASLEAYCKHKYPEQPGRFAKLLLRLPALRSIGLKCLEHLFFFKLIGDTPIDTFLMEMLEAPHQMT

For `Cc1cccc(CN2CCN(C(c3ccccc3)c3ccc(Cl)cc3)CC2)c1` (configuration not stated), the Potency entry in experiment [1], in experiment [2], in experiment [3], in experiment [5], in experiment [6] and in experiment [7] was “inactive” throughout. For the same compound, the Potency entry in experiment [8], in [9], in [10] and in experiment [11] was “inactive” each time. For the same compound, the Potency in [4] was 29.8 µM (active).
On to `O=S1(=O)CC(Cl)(Cl)C(Cl)(Cl)C1`, for which the Potency in experiment [2] was 3.89 µM (active); in experiment [4], 5.49 µM (active); in experiment [5], 9.77 µM (active); in [13], 1.74 µM (active); in [14], 2.19 µM (active); in experiment [15] it was 4.36 µM (active). The Potency was 5.49 µM (active) in [6]; 4.9 µM (active) in experiment [7]; 6.11 µM (active) in experiment [8]; 2.17 µM (active) in experiment [9]; 4.9 µM (active) in experiment [10]; 4.36 µM (active) in experiment [16]. Also, the Potency entry in [12] was “inactive”.
On to `COc1cc(-c2ccc(N=C=O)c(OC)c2)ccc1N=C=O`, for which the Potency entry in [1], in [2], in experiment [17], in [18], in experiment [5] and in [12] was “inactive” each time. In addition, the Potency result in [13], in experiment [14], in experiment [6], in [7], in experiment [8] and in [9] was “inactive” each time. The Potency entry in experiment [10], in experiment [19] and in experiment [16] was “inactive” in each case.
For `COc1ccc(C(=O)/C(Br)=C\C(=O)O)cc1`, the Potency entry in experiment [2], in [4], in experiment [5], in experiment [14], in experiment [6] and in [7] was “inactive” each time. Also, the Potency result in experiment [9], in experiment [10] and in experiment [16] was “inactive” in each case. For the same compound, the Potency in experiment [8] is 48.6 µM (active).
Consider `CCN(C(=O)c1cc(C)cc(OC[C@H](C)Nc2ccncc2)c1)C(C)C`, for which the Potency result in [2], in experiment [4], in experiment [18], in [5], in [14] and in experiment [15] was “inactive” each time. The Potency entry in [6], in experiment [7], in experiment [8], in experiment [9], in [10] and in [16] was “inactive” throughout.
As to `CCCCCCCCNC(C)C(O)c1ccc(SC(C)C)cc1` (configuration not stated), the Potency in experiment [2] was 8.41 µM (active); in experiment [4], 18.8 µM (active); in [5], 23.7 µM (active); in experiment [14], 13.3 µM (active); in experiment [15], 9.52 µM (active); in [6], 13.4 µM (active). In addition, the Potency in experiment [7] is 19 µM (active); in experiment [8] it was 18.8 µM (active); in experiment [9], 23.7 µM (active); in [10] it was 16.9 µM (active); in [16], 9.52 µM (active).
As to `NNc1nc(-c2ccc([N+](=O)[O-])cc2)cs1`, the Potency result in experiment [5], in experiment [13], in experiment [6], in [7], in experiment [10] and in [16] was “inactive” in each case. Also, the Potency in experiment [8] was 30.6 µM (active); in experiment [9], 10.9 µM (active).
In the case of `N=C1C=CC(=C(c2ccc(N)cc2)c2ccc(N)cc2)C=C1`, the Potency result in [1], in experiment [5], in experiment [6], in experiment [7] and in experiment [10] was “inactive” in each case. Also, the Potency in experiment [8] was 13.7 µM (active); in experiment [9], 15.4 µM (active).
